The source of these data is PubChem BioAssay (Tox21).

The nature of test [1]: qHTS assay for small molecule agonists of the p53 signaling pathway (AID 651631; calls by dose curve; also: nearly all actives have a fitted effect of over 15% in size; also: potency is read from the fitted curve at half-maximal effect). The gist of the method:
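We treat p53RE-bla HCT-116 cells with compounds for 16 h at 37 °C, add LiveBLAzer B/G FRET substrate for 2 h at room temperature, and measure fluorescence intensity.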
A general note: Quantitative high-throughput screening tests each substance at several concentrations.

A short description of test [2]: qHTS assay for small molecules that induce genotoxicity in human embryonic kidney cells expressing luciferase-tagged ATAD5 (AID 651632). Also: nearly all actives have a fitted effect of over 15% in size. In a few lines: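 DMSO vehicle served as the control. HEK293T reporter cells, 16 hr at 37C, then 30 min Amplite at room temperature; ATAD5 induction is measured as luciferase activity.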
A short description of test [3]: qHTS assay for small molecule agonists of the p53 signaling pathway - cell viability (AID 651633; calls by dose curve;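 also: p53RE-bla HCT reporter cells with a stable beta-lactamase p53 reporter; series mostly up to about 83 µM; nearly all actives have a fitted effect of over 30% in size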). The gist of the method: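 p53RE-bla cells were treated with compound for 16 hours at 37 C. Cytotoxicity was then measured as CellTiter-Glo luminescence after 30 min at room temperature.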
Test [4] in a line: qHTS assay for small molecules that induce genotoxicity in human embryonic kidney cells expressing luciferase-tagged ATAD5 - cell viability (AID 651634; calls by dose curve; also: nearly all actives have a fitted effect of over 25% in size). In a few lines: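 Here HEK293T cells with the ATAD5 luciferase reporter are incubated with test compounds for 15.5 hr, and cytotoxicity is then gauged by measuring protease activity in live cells using fluorescence.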
Test [5] in a line: qHTS assay for small molecule disruptors of the mitochondrial membrane potential - cell viability (AID 720634; calls by dose curve;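 also: human HepG2 liver cancer cells; series mostly up to about 83 µM; nearly all actives have a fitted effect of over 20% in size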). In a few lines: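 Viability of HepG2 cells is scored from ATP content by luminescence; cells are exposed to compound for 1 hr at 37 C and 5% CO2, then dosed with m-MPI dye before the CellTiter-Glo reagent.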
Test [6] is described as follows: qHTS assay for small molecule disruptors of the mitochondrial membrane potential (AID 720635). In a few lines:
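HepG2 cells exposed to compound 1 hr at 37C, then Mito-MPS dye 30 min. Ratio read of aggregate (540/590 nm) versus monomer (490/535 nm) fluorescence.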

A short description of test [7]: qHTS assay to test for compound auto fluorescence at 590 nm (red) in HepG2 cells (AID 720674). The gist of the method: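 Fluorescence at 590 nm emission following 540 nm excitation was recorded from HepG2 wells one hour after compound transfer, with DMSO-only wells as vehicle and Rose Bengal sodium equivalency as the scale.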
The nature of test [8]: qHTS assay to test for compound auto fluorescence at 535 nm (green) in HepG2 cells (AID 720675).
Test [9] can be described thus: qHTS assay to test for compound auto fluorescence at 590 nm (red) in HEK293 cells (AID 720679). In a few lines: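 HEK293 cells (2,000/well, 10% dialyzed FBS) attached 4-5 hr, then dosed with compound or DMSO and incubated overnight at 37C, 5% CO2. Red fluorescence read at 540/590 nm, Rose Bengal sodium as reference fluorophore.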
Test [10] is described as follows: qHTS assay to test for compound auto fluorescence at 535 nm (green) in HEK293 cells (AID 720680).
Test [11] is described as follows: qHTS assay to test for compound auto fluorescence at 460 nm (blue) in HEK293 cell free culture (AID 720681). In a few lines: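 Compounds were added to cell-free DMEM with 10% FBS and fluorescence read directly. The blue channel used 405 nm excitation and 460 nm emission, with triamterene as the reference fluorophore.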
Test [12] can be described thus: qHTS assay to test for compound auto fluorescence at 535 nm (green) in HEK293 cell free culture (AID 720682). The gist of the method: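 Green-channel intensity (Ex/Em 485/535 nm) was recorded from compound-treated wells containing only DMEM with 10% FBS. Fluorescein provided the equivalency standard.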
Test [13] in a line: qHTS assay to test for compound auto fluorescence at 590 nm (red) in HEK293 cell free culture (AID 720683). The gist of the method: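 Cell-free wells of DMEM with 10% FBS received compound, and intrinsic fluorescence was read at excitation/emission 540/590 nm. Values expressed as equivalence to Rose Bengal sodium.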
Test [14] in a line: qHTS assay to test for compound auto fluorescence at 460 nm (blue) in HepG2 cell free culture (AID 720685). In a few lines: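 Cell-free plates of MEM plus 10% FBS received 23 nL compound or DMSO vehicle; blue-channel (405/460 nm) intensity scored against triamterene as reference fluorophore.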
Test [15] in a line: qHTS assay to test for compound auto fluorescence at 535 nm (green) in HepG2 cell free culture (AID 720686).
Test [16] is described as follows: qHTS assay to test for compound auto fluorescence at 460 nm (blue) in HepG2 cells (AID 720687). In a few lines:
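HepG2 cells in MEM with 10% FBS, attached overnight at 37 C, were exposed to compound or DMSO for 1 hr at 37 C, 5% CO2. Blue fluorescence was read at 405/460 nm, with triamterene as reference fluorophore.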

The target in test [17] is Glucocorticoid receptor (Homo sapiens) (UniProt P04150). Put plainly: qHTS assay to identify small molecule agonists of the glucocorticoid receptor (GR) signaling pathway (AID 720691; active = well fitted activation curve with a large enough effect in the signal ratio in the repeat runs, not every such curve was filed as active; the % refers to the signal ratio). The gist of the method: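 Compounds in DMSO, alongside positive controls, were added to GR-bla HeLa reporter cells and incubated 18 h at 37 C; GRE-driven beta-lactamase was detected by fluorescence after 2 h with FRET substrate at room temperature.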

The target is the same in test [18]. In words: qHTS assay to identify small molecule antagonists of the glucocorticoid receptor (GR) signaling pathway (AID 720692; active = well fitted inhibition curve with a large enough effect in the signal ratio in the repeat runs, not every such curve was filed as active; the % refers to the signal ratio). The gist of the method:
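In a 1536-well cell format, compounds were added 4 h after seeding GR-bla HeLa cells, together with dexamethasone at 5 nM final; reporter activity was measured by FRET-substrate fluorescence following 18 h at 37 C.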

Test [19] in a line: qHTS assay to test for compound auto fluorescence at 460 nm (blue) in HEK293 cells (AID 720678). In a few lines:
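HEK293 cells (2,000/well, medium with 10% dialyzed FBS) attached 4-5 hr, then exposed to compound overnight at 37C, 5% CO2. Blue fluorescence read at 405/460 nm, with triamterene as reference fluorophore.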

A short description of test [20]: qHTS assay to test for compound auto fluorescence at 590 nm (red) in HepG2 cell free culture (AID 720684). The gist of the method:
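Auto fluorescence equivalency versus Rose Bengal sodium, red channel Ex/Em 540/590 nm; compounds in cell-free MEM/10% FBS; DMSO vehicle control.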

Values joined by “and” are separate entries in the source; they are usually repeats but may differ in a detail not shown here. Identical values can stand only once. Records with an inconclusive call do not appear. Some structures have more than one record in an assay (separate samples or runs), and their calls can disagree. Active and inactive are the calls of the source. Unless noted, calls follow the shape of the dose curve; as a rule, active = well fitted curve in the direction sought with a large enough effect in the repeat runs; inconclusive = weak or mixed curves; inactive = no such curve, though single readings can be large; an effect the other way counts as inactive or inconclusive.

Glucocorticoid receptor (Homo sapiens), sequence (P04150 whole entry, looked up): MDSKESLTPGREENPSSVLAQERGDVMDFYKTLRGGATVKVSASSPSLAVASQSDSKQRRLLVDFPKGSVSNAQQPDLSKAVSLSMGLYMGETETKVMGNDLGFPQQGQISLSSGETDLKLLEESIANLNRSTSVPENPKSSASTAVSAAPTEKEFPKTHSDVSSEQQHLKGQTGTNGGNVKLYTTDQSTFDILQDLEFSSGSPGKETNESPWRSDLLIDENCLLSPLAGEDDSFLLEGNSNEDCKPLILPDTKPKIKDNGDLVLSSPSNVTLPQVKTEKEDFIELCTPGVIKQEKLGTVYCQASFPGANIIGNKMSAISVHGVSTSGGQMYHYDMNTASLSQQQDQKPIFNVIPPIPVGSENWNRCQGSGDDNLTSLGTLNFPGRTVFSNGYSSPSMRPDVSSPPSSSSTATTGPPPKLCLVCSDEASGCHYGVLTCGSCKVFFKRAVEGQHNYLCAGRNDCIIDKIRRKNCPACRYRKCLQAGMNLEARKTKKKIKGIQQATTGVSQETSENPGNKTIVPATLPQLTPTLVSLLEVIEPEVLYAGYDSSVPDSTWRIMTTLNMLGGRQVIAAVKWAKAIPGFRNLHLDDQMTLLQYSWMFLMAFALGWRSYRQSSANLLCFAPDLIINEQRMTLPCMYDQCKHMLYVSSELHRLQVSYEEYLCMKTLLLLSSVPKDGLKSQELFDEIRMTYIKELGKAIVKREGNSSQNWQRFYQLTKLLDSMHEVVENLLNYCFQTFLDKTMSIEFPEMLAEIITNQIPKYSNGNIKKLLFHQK

For the compound `c1ccc2n[nH]nc2c1`, the Potency result in test [1], in test [2], in [3], in [4], in test [5] and in [6] was “inactive” in each case. Moreover, the Potency entry in test [8], in test [10], in test [11], in [12], in test [14] and in test [15] was “inactive” in each case. Besides, the Potency result in test [16], in [17] and in test [18] was “inactive” each time. For the same compound, the call in [7], in test [9] and in test [13] was inactive.
For `CC(C)(O)CCC(C)(C)O`, the Potency result in test [1], in test [2], in [3], in [4], in test [5] and in [6] was “inactive” in each case. Besides, the Potency result in [8], in test [19], in test [10], in test [11], in [12] and in test [14] was “inactive” throughout. Besides, the Potency result in test [15], in [16], in test [17] and in [18] was “inactive” each time. The result in [7], in test [9], in [13] and in test [20] was inactive.
For `CC(=O)OCC1=C(C(=O)O)N2C(=O)[C@@H](NC(=O)Cc3cccs3)[C@H]2SC1`, the Potency result in test [1], in [2], in test [3], in test [4], in [5] and in test [6] was “inactive” throughout. For the same compound, the Potency entry in test [8], in [10], in test [11], in test [12], in test [15] and in [16] was “inactive” each time. Further, the Potency result in test [17] and in [18] was “inactive” in each case. In addition, the outcome in test [7], in [13] and in test [20] was inactive.
As for `CC1COC(=O)O1` (stereo unspecified), the Potency entry in test [1], in test [2], in test [3], in [4], in test [5] and in test [6] was “inactive” throughout. Further, the Potency result in test [8], in test [19], in test [10], in [11], in [12] and in test [14] was “inactive” throughout. For the same compound, the Potency entry in test [15], in [16], in test [17] and in test [18] was “inactive” throughout. Further, the outcome in test [7], in test [9], in test [13] and in test [20] was inactive.
Consider `Cc1cccc([N+](=O)[O-])c1C(=O)O`, for which the Potency result in test [1], in test [2], in [3], in [4], in test [5] and in test [6] was “inactive” in each case. Further, the Potency result in [8], in test [10], in test [11], in test [12], in test [14] and in test [15] was “inactive” throughout. Also, the Potency result in test [16], in [17] and in test [18] was “inactive” in each case. Also, the call in [7], in test [9] and in test [13] was inactive.
As to `[Cl][In]([Cl])[Cl]`, the Potency result in test [1] is “inactive and 61.1 µM (active)”. The Potency entry in test [2], in [3], in test [4], in [5], in test [6] and in test [8] was “inactive” each time. Besides, the Potency result in [19], in test [10], in [11], in test [12], in test [15] and in [16] was “inactive” in each case. Further, in test [17], the Potency result is “inactive”. Besides, the call in [7], in test [9], in test [13] and in test [20] was inactive.
